Assay outcomes from PubChem BioAssay.
HTT-AS act = Primary qHTS for Identification of Small Molecule Activators of Huntingtin-Antisense Promoter Activity | HEK293 HTT-AS promoter firefly luciferase reporter, 24 h; response scale: percent change from vehicle, -100% = no light | Potency, µM (titrated, usually from 57.5 µM), hits mostly activators | 0.24% of 48,000 active; note: nearly all actives have a fitted effect of over 55% in size
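HEK293 Fluc reporter, 2,500 cells/well, 24 h pre-culture; cpds up to 57.5 uM final, 24 h 37 degrees C; Dual-Glo, 10 min RT; normalized vehicle = 0%, zero RLU = -100%.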
NTMT1 inhibitor = Primary qHTS for Inhibitors of N-terminal methyltransferase 1 (NTMT1): MTaseGlo Assay; N-terminal Xaa-Pro-Lys N-methyltransferase 1 (Homo sapiens), Q9BV86; NTMT1 MTase-Glo SAH luminescence, purified enzyme; Potency, µM (series often up to 114 µM), actives largely listed as inhibitors; 2.5% of 59,000 active; AID 1645870, 2021; note: nearly all actives have a fitted effect of over 65% in size
Target sequence (Q9BV86 whole entry, looked up): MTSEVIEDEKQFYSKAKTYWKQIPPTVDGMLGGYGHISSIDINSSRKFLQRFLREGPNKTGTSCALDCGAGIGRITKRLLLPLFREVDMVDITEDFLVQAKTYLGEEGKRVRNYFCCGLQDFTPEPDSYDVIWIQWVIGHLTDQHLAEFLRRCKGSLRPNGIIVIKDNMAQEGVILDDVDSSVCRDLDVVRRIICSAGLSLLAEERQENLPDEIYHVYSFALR
HTT promoter inh = Primary qHTS for Identification of Small Molecule Inhibitors of Huntingtin Promoter Activity; HEK293 HTT promoter firefly luciferase reporter, 24 h; Potency, µM (series often up to 57.5 µM), most hits filed as inhibitors; 0.93% of 48,000 active; AID 1508623, 2021; note: nearly all actives have a fitted effect of over 50% in size
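HEK293 cells carrying firefly luciferase reporters were seeded at 2,500 per well in Opti-MEM and cultured for 24 h. They were then treated with compounds at up to 57.5 uM final for 24 h at 37 degrees C before Dual-Glo luminescence readout.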
DYRK1A inh = Assay for Inhibitors of Dual-Specificity Tyrosine-(Y)-Phosphorylation Regulated Kinase 1A (Kinase-Glo assay). shares compounds with NTMT1 inhibitor. recombinant DYRK1A, Kinase-Glo ATP depletion luminescence. 80% of 100 active. Potency, µM (top dose mostly 76.9 µM), most hits filed as inhibitors
CLK4 inh = Confirmation Assay for Inhibitors of CDC-like Kinase 4 (Kinase-Glo Assay): SAR round 2. 90% of 90 active. recombinant Clk4, Kinase-Glo ATP luminescence, 4.5 h. Potency, µM (titrated, usually from 76.9 µM), most hits filed as inhibitors. shares compounds with NTMT1 inhibitor
Target sequence (Q9HAZ1 whole entry, looked up): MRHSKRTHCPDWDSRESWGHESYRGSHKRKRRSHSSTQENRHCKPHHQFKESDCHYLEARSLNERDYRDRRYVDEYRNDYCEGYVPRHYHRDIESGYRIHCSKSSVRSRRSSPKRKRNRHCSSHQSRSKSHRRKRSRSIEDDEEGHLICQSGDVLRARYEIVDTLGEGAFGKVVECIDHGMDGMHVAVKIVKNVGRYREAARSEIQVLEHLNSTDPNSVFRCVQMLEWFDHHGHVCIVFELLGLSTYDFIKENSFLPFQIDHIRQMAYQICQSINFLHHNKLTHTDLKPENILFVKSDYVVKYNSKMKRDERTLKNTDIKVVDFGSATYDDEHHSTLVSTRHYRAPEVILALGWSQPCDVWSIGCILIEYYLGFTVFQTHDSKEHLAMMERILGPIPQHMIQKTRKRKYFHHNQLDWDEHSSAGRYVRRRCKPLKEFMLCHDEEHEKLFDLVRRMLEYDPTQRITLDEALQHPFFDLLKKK
Sfp PPTase inh = qHTS Assay for Inhibitos of Bacillus subtilis Sfp phosphopantetheinyl transferase (PPTase): Chemistry Optimization Followup. shares compounds with NTMT1 inhibitor. purified Sfp PPTase enzyme activity, qHTS. Potency, µM (top dose mostly 114 µM), hits mostly inhibitors. 78% of 230 active
Sfp inh gel = qHTS Assay for Inhibitors of Bacillus subtilis Sfp phosphopantetheinyl transferase (PPTase): Gel Based Assay; Potency, µM (doses to about 250 µM), most hits filed as inhibitors; AID 602362, 2012; 90% of 45 active; shares compounds with NTMT1 inhibitor; purified Sfp PPTase, gel-based product detection
Sfp SAR2 = qHTS Assay for Inhibitors of Bacillus subtilis Sfp phosphopantetheinyl transferase (PPTase): SAR Round 2 | shares compounds with NTMT1 inhibitor | AID 602370, 2012 | Potency, µM (highest dose often 57.1 µM), hits mostly inhibitors | 87% of 230 active | purified Sfp enzyme, PPTase activity, qHTS
hGST A1-1 inh = qHTS Assay for Inhibitors of Bacillus subtilis Sfp phosphopantetheinyl transferase (PPTase): SAR in hGST A1-1; shares compounds with NTMT1 inhibitor; hGST A1-1 enzyme activity counter-screen, qHTS; Potency, µM (series often up to 114 µM), most hits filed as inhibitors; 55 tested, under 10 active
HSD17B4 counter = Extended Characterization of HPGD Inhibitors: Counterscreen Against HSD17b4; shares compounds with NTMT1 inhibitor; purified HSD17B4, estradiol/NAD+, NADH fluorescence; Potency, µM (doses to about 57.1 µM), most hits filed as inhibitors; 10% of 230 active
ALDH1A1 inh = Extended Characterization of HPGD Inhibitors: Counterscreen Against ALDH1A1 | 93% of 230 active | shares compounds with NTMT1 inhibitor | recombinant ALDH1A1, NADH fluorescence, propionaldehyde/NAD+ | Potency, µM (doses to about 57.1 µM), actives largely listed as inhibitors
NNMT inh = Counterscreen qHTS for Inhibitors of N-terminal methyltransferase 1 (NTMT1): NNMT MTaseGlo assay. shares compounds with NTMT1 inhibitor. NNMT MTase-Glo luminescence, SAH detection. Potency, µM (doses to about 57.1 µM), actives largely listed as inhibitors. 10% of 120 active
Each line names hits and unclear results; the compound was inactive in the other large screens (follow-up assays come after a bar, where shown); ! = a repeat was not active. In the library only some 2.4% were active in any assay of this set; here they are far more common. Calls come from the whole dose curve; as a rule, active = well fitted curve in the direction sought with a large enough effect; inconclusive = small, poorly fitted or top-dose-only effect, or another doubt; inactive = no such curve, though single readings can be large; an effect the other way counts as inactive or inconclusive.

CC(=O)c1c(OCCN2CCCCC2)c(OCCC(C)c2ccc(F)cc2)c2oc(C)nc2c1C (stereo not given)	NTMT1 inhibitor inconclusive (no result: HTT-AS act, HTT promoter inh) | NNMT inh inconclusive
N#Cc1cccc(-c2c[nH]c3ncnc(N4CCOCC4)c23)c1	NTMT1 inhibitor 16µM (no result: HTT-AS act, HTT promoter inh) | NNMT inh inconclusive
CC1=CC(=O)C[C@H]2[C@@H]1CC[C@@H](C)[C@]21CO[C@H](c2ccoc2)C1=O	none (no result: HTT-AS act, HTT promoter inh)
c1nc(NCC2CCCC2)c2cc(-c3ccc4c(c3)OCO4)ccc2n1	NTMT1 inhibitor inconclusive (no result: HTT-AS act, HTT promoter inh) | DYRK1A inh 0.065µM
Cc1ccccc1-c1ccc(=O)n(CC(=O)NCCc2ccccc2)n1	none (no result: HTT-AS act, HTT promoter inh)
CN(CC1CCCCO1)c1ncnc2ccc(-c3ccc4c(c3)OCO4)cc12 (stereo not given)	none (no result: HTT-AS act, NTMT1 inhibitor, HTT promoter inh) | CLK4 inh 0.073µM
Cc1cccc(-c2[nH]c(C(C)(C)C)nc2-c2ccc3c(c2)OCO3)n1	HTT promoter inh inconclusive
CCOc1ccc(Nc2nc(-c3c(C)nc4ccccn34)cs2)cc1	none | NNMT inh inconclusive
Cc1ccc(CN(C)c2ncnc3ccc(-c4ccc(CO)n4C)cc23)o1	none (no result: HTT-AS act, NTMT1 inhibitor, HTT promoter inh) | CLK4 inh 23µM
CCN(CC)C(=O)C1=CC(c2ccc3c(c2)OCO3)=NS(=O)(=O)N1C	none
CCN(Cc1sccc1C)c1ncnc2ccc(-c3ccc4c(c3)OCO4)cc12	NTMT1 inhibitor inconclusive (no result: HTT-AS act, HTT promoter inh) | DYRK1A inh 1.2µM
CCNC(=O)c1ccc(-c2ccc3ncnc(NCCc4cnc[nH]4)c3c2)o1	none (no result: HTT-AS act, HTT promoter inh) | CLK4 inh 1.3µM
CC(C)(C)OC(=O)N1CCC(c2c(C(=O)NCc3ccccn3)cnn2-c2ccccc2Cl)CC1	none
Cc1ccc(Cn2ccn(CC(=O)Nc3ccccc3C(F)(F)F)c(=O)c2=O)cc1	none
C[C@@H]1O[C@@H](O[C@H]2[C@@H]3C=CO[C@@H](O[C@@H]4O[C@H](CO)[C@@H](O)[C@H](O)[C@H]4O)[C@@H]3[C@@]3(CO)O[C@@H]23)[C@H](O)[C@H](OC(=O)/C=C/c2ccc(O)c(O)c2)[C@H]1O	none (no result: HTT-AS act, HTT promoter inh)
CC(OC1OCCN(Cc2n[nH]c(=O)[nH]2)C1c1ccc(F)cc1)c1cc(C(F)(F)F)cc(C(F)(F)F)c1 (stereo not given)	none (no result: HTT-AS act, HTT promoter inh)
COc1ccc2cc(OCC3(C(=O)O)CN(C(=O)c4ccc(F)cc4)C3)ccc2c1	none (no result: HTT-AS act, HTT promoter inh)
CC(C)n1ncnc1-c1cn2c(n1)-c1ccc(O[C@@H](C)C(N)=O)cc1OCC2	none (no result: HTT-AS act, HTT promoter inh)
CCOc1ccc(Cc2nc(-c3c(C)nc4ccccn34)cs2)cc1	NTMT1 inhibitor inconclusive (no result: HTT-AS act, HTT promoter inh) | NNMT inh inconclusive
CN1C(=O)c2ccccc2Sc2ccc(NC(=O)N3CCN(c4ccccc4F)CC3)cc21	NTMT1 inhibitor inconclusive
COc1ccc(CNC(=O)Nc2ccc3c(c2)N(C)C(=O)c2ccccc2S3)cc1OC	HTT promoter inh inconclusive
CC(=O)c1ccc(N2CCN(C(=O)CCC(=O)Nc3ccc4nc(N5CCCCC5)cc(C)c4c3)CC2)cc1	NTMT1 inhibitor inconclusive, HTT promoter inh inconclusive
CCOc1ccccc1C(=O)Nc1ccc(-n2nncc2-c2ccccc2)cc1	HTT promoter inh inconclusive
Cc1nc(CN(C)c2ncnc3ccc(-c4ccc5[nH]ncc5c4)cc23)cs1	none (no result: HTT-AS act, NTMT1 inhibitor, HTT promoter inh) | Sfp PPTase inh inactive | Sfp inh gel inactive | Sfp SAR2 inactive | hGST A1-1 inh inconclusive | HSD17B4 counter 22µM | ALDH1A1 inh 15µM
COCCOCCOc1ccc(C2=N[C@@](C)(C(=O)O)CS2)c(O)c1	none (no result: HTT-AS act, HTT promoter inh)
CN1CCN(CCCNC(=O)c2cnn(-c3ccccc3)c2C2CCN(C(=O)OC(C)(C)C)CC2)CC1	none
Cc1ccc(-c2ccc(=O)n(CC(=O)NCCC3CC3)n2)cc1	none (no result: HTT-AS act, HTT promoter inh)
Cn1cc(-c2ccc(S(=O)(=O)n3ccc(/C=C/C(=O)Nc4ccccc4N)c3)cc2)cn1	none (no result: HTT-AS act, HTT promoter inh)
O=C(O)c1ccc(-c2ccc3ncnc(NCCc4cnc[nH]4)c3c2)o1	none (no result: HTT-AS act, HTT promoter inh) | DYRK1A inh 9.2µM
Cc1nc(CSc2ncnc3ccc(-c4ccc5c(c4)OCO5)cc23)cs1	NTMT1 inhibitor inconclusive (no result: HTT-AS act, HTT promoter inh) | DYRK1A inh 2.6µM
Nc1ccn([C@H]2O[C@@H](CO)[C@H](O)[C@H]2O)c(=O)n1	none (no result: HTT-AS act, HTT promoter inh)
CCOc1ccc(C(=O)c2c(N)c(-c3nc(-c4ccc(OCC)cc4)cs3)c3ccccn23)cc1	none
Cc1c(C(=O)OCC2CC2)[nH]c2c1C(=O)CC(c1ccco1)C2 (stereo not given)	none (no result: HTT-AS act, HTT promoter inh)
CN(CC(=O)O)c1ncnc2ccc(-c3ccc4c(c3)OCO4)cc12	none (no result: HTT-AS act, HTT promoter inh) | CLK4 inh 2.3µM
CC(=O)NC1CCN(c2nc(-c3ccc(Br)cc3)cs2)CC1	none (no result: HTT-AS act, HTT promoter inh)
N#Cc1cccc(-c2noc(-c3ccccc3F)n2)c1	none (no result: HTT-AS act, HTT promoter inh)
Cc1ccc(C)c(N2CCN(C(=O)C3CCCN(Cc4nc(-c5cccc(Cl)c5)oc4C)C3)CC2)c1 (stereo not given)	none
COc1cc(N2CCC(N3CCN(C)CC3)CC2)ccc1Nc1ncc(Cl)c(-c2c[nH]c3ccccc23)n1	NTMT1 inhibitor 20µM (no result: HTT-AS act, HTT promoter inh) | NNMT inh inconclusive
